# The full list was thinned out, with hits kept by preference.
# AMA1 RON2 block = qHTS for Inhibitors of AMA1-RON; Towards Development of Antimalarial Drug Lead: Primary Screen; Plasmodium falciparum AMA1 (3D7) - RON2 peptide interaction; AlphaScreen AMA1-biotinylated RON2 peptide binding; Potency, µM (titrated, usually from 58.2 µM), for the others: at the highest dose activity change, negative = inhibition, usual class: inhibitors; actives 0.2% (n = 360,000); AID 720542, 2013;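 also: potency is read from the fitted curve at half-maximal effect; 0% = vehicle wells and -100% = peptide control; nearly all actives have a fitted effect of over 45% in size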
#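 AMA1 (3D7) with his tag at 25 nM final met compounds first, then biotinylated RON2 peptide at 25 nM; detection used donor plus acceptor beads, 10 µg/mL apiece, read by AlphaScreen after 30 min at room temperature.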
# AmpC inh no detg = qHTS Inhibitors of AmpC Beta-Lactamase (assay without detergent) | P00811 | AID 485341, 2010 | Potency, µM (titrated, usually from 57.1 µM), for the others: at the highest dose activity change, negative = inhibition, actives largely listed as inhibitors | AmpC nitrocefin hydrolysis, absorbance 480 nm, 0.0001% Triton | actives 0.52% (n = 330,000);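 also: potency is read from the fitted curve at half-maximal effect; plate controls were no compound for no effect and no enzyme for full effect; nearly all actives have a fitted effect of over 20% in size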
# Target sequence (P00811 whole entry, looked up): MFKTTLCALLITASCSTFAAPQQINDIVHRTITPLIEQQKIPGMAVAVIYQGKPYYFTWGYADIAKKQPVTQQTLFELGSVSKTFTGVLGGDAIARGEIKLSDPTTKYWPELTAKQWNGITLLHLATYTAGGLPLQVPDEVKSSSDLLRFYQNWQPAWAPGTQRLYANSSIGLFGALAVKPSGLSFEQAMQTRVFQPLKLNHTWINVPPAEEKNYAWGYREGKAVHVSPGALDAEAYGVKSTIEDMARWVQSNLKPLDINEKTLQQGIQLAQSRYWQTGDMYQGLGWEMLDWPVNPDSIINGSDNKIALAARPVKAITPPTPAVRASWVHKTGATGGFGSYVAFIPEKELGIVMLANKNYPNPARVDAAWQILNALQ
#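 20 mM phosphate pH 7.0 + 0.01% (detergent screen) or 0.0001% Triton X-100; 5.3 nM AmpC reagent; cpd preinc 15 min RT; nitrocefin (800 uM stock) to start; A480 q20 s × 4 min; Activity was normalised to no-enzyme and no-compound control wells.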
# Cycloheximide cs = Cycloheximide Counterscreen for Small Molecule Inhibitors of Shiga Toxin | cell reporter, cycloheximide protein synthesis inhibition counterscreen | max response, % | AID 2314, 2010 | actives 12% (n = 300,000); in the data active = max response mostly above about 13%, no sharp cut-off; inactive = mostly below about 14%; also: read at 38.3 µM for the half of the compounds with a filed dose; 0% is about no effect
# AmpC detergent = qHTS Inhibitors of AmpC Beta-Lactamase (assay with detergent); AmpC hydrolysis of nitrocefin, absorbance 480 nm, 0.01% Triton; actives 0.041% (n = 370,000); Potency, µM (top dose mostly 114 µM), inactives show at the top dose activity change, negative = inhibition, most hits filed as inhibitors; AID 485294, 2010; P00811;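 also: potency is read from the fitted curve at half-maximal effect; 0% = no-compound wells and -100% = no-enzyme wells; nearly all actives have a fitted effect of over 25% in size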
#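 20 mM phosphate pH 7.0 + 0.01% (detergent screen) or 0.0001% Triton X-100; 5.3 nM AmpC reagent; cpd preinc 15 min RT; nitrocefin (800 uM stock) to start; A480 q20 s × 4 min; Activity was normalised to no-enzyme and no-compound control wells.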
# Shiga inhibitor = A qHTS for Small Molecule Inhibitors of Shiga Toxin; Vero cells, Shiga toxin protein synthesis inhibition reporter; inhibition, % at 38.7 µM; actives 9.2% (n = 290,000); in the data active = inhibition mostly above about 28%, no sharp cut-off; inactive = mostly below about 43%; also: 0% is about no effect
# SARS PLpro yeast-1 = qHTS of Yeast-based Assay for SARS-CoV PLP; S. cerevisiae expressing SARS-CoV PLpro, growth rescue; Potency, µM (titrated, usually from 32.9 µM), inactives show top-dose activity, positive = growth rescue, actives largely listed as activators; actives 0.19% (n = 330,000); calls by dose curve; also: potency is read from the fitted curve at half-maximal effect; 0% is about no effect; nearly all actives have a fitted effect of over 55% in size
# SARS PLpro yeast-2 = qHTS of Yeast-based Assay for SARS-CoV PLP: Hit Validation; shares compounds with SARS PLpro yeast-1; yeast expressing SARS-CoV PLpro, growth phenotype rescue; calls only; actives 19% (n = 1,000); call rule not given here
# Starred values were filed as active, the others as inactive; i = inactive; ? = inconclusive; . = not tested or not shown; + = active, no number; [ ] = dose if it differs, or a comment. Unless noted, calls follow the shape of the dose curve; as a rule, active = well fitted curve in the direction sought with a large enough effect; inconclusive = small, poorly fitted or top-dose-only effect, or another doubt; inactive = no such curve, though single readings can be large; an effect the other way counts as inactive or inconclusive.
SMILES,AMA1 RON2 block,AmpC inh no detg,Cycloheximide cs,AmpC detergent,Shiga inhibitor,SARS PLpro yeast-1,SARS PLpro yeast-2
CC(NC(C(=O)c1ccccc1)c1ccccc1)c1ccccc1 (stereo not given),19%,.,.,.,.,.,.
COc1ccc(C(c2oc(CO)cc(=O)c2O)c2oc(CO)cc(=O)c2O)cc1,9%,25%,1,1%,18,4.5µM*,+
O=c1nc2sc3ccccc3n2c(=O)n1-c1cccc(Cl)c1,-3%,-19%,19,2%,37,8%,.
O=C(OCc1ccc([N+](=O)[O-])cc1)c1cc2ccccc2oc1=O,9%,.,.,.,.,.,.
Nc1c(Cl)cc(-c2[nH]c3cc(C(=O)NCCO)ccc3c(=O)c2O)cc1Cl,83%,-5%,-2,?,-7,?,+
CCOc1ccc(NC(=O)C(C)Sc2nc3ncccc3o2)cc1 (stereo not given),.,.,.,22%,.,.,.
CCOc1cc(N2CCCC2)ccc1[N+](=O)[O-],-9%,-3%,-3,-7%,-1,?,i
CC(C)CNC(=O)c1cc([N+](=O)[O-])ccc1N1CCOCC1,-4%,-47%,3,7%,-8,?,i
Cn1cc(C(=O)O)c(-c2ccc3c(c2)OCCCO3)n1,9%,-17%,-4,0%,-5,1%,.
O=C(COC(=O)CC1CCCC1)Nc1cccc(F)c1,8%,-42%,.,-2%,.,?,i
COC(=O)C1=NNC(C(=O)c2ccco2)C1c1ccc(OC)cc1 (stereo not given),-12%,-3%,1,-5%,-6,-1%,.
C=CCC1(CC=C)CCCN1C(=O)c1ccc2oc(CCCC)nc2c1,13%,.,.,.,.,.,.
COc1cc2ccccc2cc1C(=O)Nc1ccc2oc(-c3cccc(Cl)c3Cl)nc2c1,.,.,.,17%,.,.,.
CN1CCN(Cc2cc(Cl)c3cccnc3c2OC(=O)c2cccs2)CC1,37%,-35%,-6,-4%,-8,11µM*,i
O=C(Cn1cnc2c(nnn2Cc2ccccc2)c1=O)N1CCCc2ccccc21,-8%,-14%,-2,?,-4,7%,.
CNC(=S)N/N=C(\C)c1cccc([N+](=O)[O-])c1,37%,-16%,-1,-14%,-4,13µM*,i
O=C(/C=C/c1ccccc1Cl)c1ccccc(=O)c1O,60%,?,65*,-1%,89*,?,+
COc1cc(/C=N/NC(N)=S)ccc1OCc1ccc(C)cc1,55%,-52%,30*,-6%,66*,?,+
CCOC(=O)CSc1nc2sc3c(c2c(=O)n1-c1ccc(OC)cc1)CC(C(C)C)OC3 (stereo not given),.,.,.,12%,.,.,.
COc1ccc(C(=O)/C=C/NCc2ccc(F)cc2)cc1OC,-5%,54%,8,10%,26,-2%,.
O=C(Nc1ccc(Cl)c(Cl)c1)c1ccc(Cn2c(=O)[nH]c3ccsc3c2=O)cc1,1%,-30%,-1,?,-13,-1%,.
NC(=S)N/N=C/c1ccc2c(c1)OCCO2,49%,-17%,28*,4%,32,14µM*,+
CCOC(=O)C1=C(COC(=O)/C=C/c2ccco2)NC(=O)NC1C (stereo not given),3%,-10%,.,-23%,.,?,i
CNC(=S)N/N=C(\C)c1ccc2c(c1)OCCO2,45%[11.6 µM],-20%,19*,-5%,36,?,+
COc1cccc(/C=N/NC(=O)c2nc(-c3ccccc3)cc(-c3ccccc3)n2)c1O,43%,-31%,15*,-14%,13,11µM*,+
SMILES,AMA1 RON2 block,AmpC inh no detg,Cycloheximide cs,AmpC detergent,Shiga inhibitor,SARS PLpro yeast-1,SARS PLpro yeast-2
CCn1cc(CN2CCC(C(=O)Nc3cccc(-c4cccc(OC)c4)c3)CC2)c(C)n1,-5%,0%,-3,1%,12,?,i
C/C(=N\NC(=O)c1cc(-c2cccnc2)nc2ccccc12)c1ccccc1O,64%,6%,11*,-21%,17,10µM*,+
CCc1nccn1CCC(=O)N1CCCC(Nc2ccc(C(C)C)cc2)C1 (stereo not given),-11%,71%,0,5%,-30,.,i
COc1ccc(OCC(=O)Sc2ccc(C)cc2)cc1,56%,-33%,8,-5%,-1,2.8µM*,i
C/C(=N\NC(=O)CN1CCN(S(=O)(=O)c2ccc(C)cc2)CC1)c1cccnc1,7%[2.32 µM],1%,-3,-11%,12,3.2µM*,i
Cc1cc(C(=O)NN=C2CCCCC2)c2ccccc2n1,3%,-23%,1,-8%,-6,13µM*,i
CN1C(=O)/C(=C2/C=CC=CN2C)OC1=S,42%,-5%,15,-14%,28,?,?
Cc1nnc(SCC(=O)NNC(=O)C(C)C)[nH]c1=O,8%[2.32 µM],-10%,3,-14%,-2,22µM*,i
COc1cc(Cl)c(C)cc1NC(=O)c1cc2ccc3cccnc3c2[nH]1,.,.,.,22%,.,.,.
O=C(Nc1nnc(Cc2ccccc2)s1)Nc1ccccc1F,1%,-13%,10,6%,-2,?,+
COc1ccc(OCCNC(=O)/C=C/c2ccc([N+](=O)[O-])cc2)cc1,-7%,-27%,-4,-16%,-14,0%,.
CCc1nnc2n1N=C(c1ccc(Cl)cc1Cl)CS2,2%,-3%,-3,-11%,-5,-26%,.
Oc1c(C(c2ccc(Cl)cc2)N2CCCC2)cc(Cl)c2cccnc12 (stereo not given),-59%,-36%,5,-13%,2,.,i
CC(COC(=O)c1ccccc1)(COC(=O)c1ccccc1)/[N+]([O-])=C/c1ccccc1,-23%,-22%,1,-11%,-3,?,i
COc1ccc2c(c1)c1c(c(=O)n(-c3ccc(C)cc3)c(=O)n1CC(=O)c1ccc(Cl)cc1)n2C,.,.,.,21%,.,.,.
O=C(N/N=C\c1c(O)ccc2ccccc12)c1ccc(Cn2cccn2)o1,42%[11.6 µM],-16%,-2,-7%,-3,?,i
CCN1C(=O)c2cccc3c(S(=O)(=O)Nc4ccccc4OC)ccc1c23,7%,21%,-3,4%,-7,?,i
CC(C)NC(=S)N/N=C/c1cccs1,81%,-15%,8,1%,-8,?,.

# Source: PubChem BioAssay
